Data published in PubChem BioAssay (NCI).
This is part of a sample that, as a whole, favours compounds with a hit. Of some 83,000 tested, about 20% had one in any assay.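 96-well plates, one dose, 48 hours. Percent growth reported; active if below 10.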 Values without a mark were called inactive. Active and inactive are the calls of the source.

Tests used:
Assay in all cases: NCI-60 one-dose screen, 48 h (100 = growth as untreated, 0 = no growth, -100 = all killed)
Details in all cases: 10 µM unless noted
SR leukemia = system: SR leukemia
RPMI-8226 leukemia = system: RPMI-8226 leukemia
OVCAR-8 ovarian = system: OVCAR-8 ovarian
OVCAR-5 ovarian = system: OVCAR-5 ovarian
OVCAR-4 ovarian = system: OVCAR-4 ovarian
IGROV1 ovarian = system: IGROV1 ovarian
OVCAR-3 ovarian = system: OVCAR-3 ovarian
HS 578T breast = system: HS 578T breast
NCI/ADR-RES ovarian = system: NCI/ADR-RES ovarian
SK-OV-3 ovarian = system: SK-OV-3 ovarian

Row | Structure (SMILES) | growth (SR leukemia) | growth (RPMI-8226 leukemia) | growth (OVCAR-8 ovarian) | growth (OVCAR-5 ovarian) | growth (OVCAR-4 ovarian) | growth (IGROV1 ovarian) | growth (OVCAR-3 ovarian) | growth (HS 578T breast) | growth (NCI/ADR-RES ovarian) | growth (SK-OV-3 ovarian)
1 | O=C1CC[C@H](c2ccc(O)c3c2C(=O)[C@@H]2O[C@@H]2C3=O)c2cccc(O)c21 | 2.02% (active) | -3.81% (active) | 43.5% | 99.6% | 72.4% | 90% | -9.05% (active) | 98.4% | 90% | –
2 | COc1ccc(/C=C/C(=O)c2cc(O)ccc2O)cc1 | 71.9% | 45.8% | 88.6% | 108% | 136% | – | 83.4% | 106% | 91.8% | 115%
3 | Cn1ncc2c(=O)nc3c(-c4ccccc4)n[nH]n3c21 | 113% | 123% | 99.8% | 109% | 100% | – | 95.4% | 108% | 105% | 103%
4 | COc1cc(C2CC(=O)c3ccccc3N2)cc(OC)c1OC (stereo unspecified) | 99.6% | 91.3% | 94.3% | 103% | 97.4% | 99% | 110% | 99.1% | 101% | –
5 | Cn1cc(-c2nonc2-c2cn(C)c3ccc(F)cc23)c2ccccc21 | 31.3% | 13.5% | 28.5% | 41.5% | 41.6% | – | -18.9% (active) | 3.84% (active) | 4.44% (active) | 41.5%
6 | COc1cccc(-c2nc(SCC(=O)Nc3ccc(C(=O)/C=C/c4ccc(OC)c(OC)c4)cc3)[nH]c(=O)c2C#N)c1 | 60.6% | 93.3% | 99.2% | 110% | 80.8% | – | 83.6% | 82.4% | 93.6% | 90.5%
7 | Cn1ccnc1C(=O)/C=C/c1ccccc1 | 18.9% | -8.79% (active) | 20.9% | 38.7% | 26.8% | – | 0.598% (active) | -2.82% (active) | 20.9% | 27.5%
8 | c1ccc(-c2cc3n4c(-c5ccccc5)nn(-c5ccccc5)c4cnc-3n2)cc1 | 113% | 84.5% | 58.1% | 92.3% | 43.5% | – | 60.3% | 31.6% | 84.4% | 63.8%
9 | COc1cc2c(cc1O)CC[C@@H]1[C@@H]2CC[C@]2(C)[C@@H](NCCN(C)C)CC[C@@H]12 | -67.2% (active) | -59.9% (active) | -79% (active) | -84% (active) | -63.3% (active) | – | -88.3% (active) | -56.9% (active) | -85.9% (active) | -90% (active)
10 | COc1ccc(/C=C/c2nc3ccccc3nc2/C=C/c2ccc(OC)cc2)cc1 | 83.8% | 98.5% | 99.5% | 99.8% | 88.7% | – | 104% | 90.8% | 99.5% | 102%
11 | O=C1Nc2c(ccc(Cl)c2Cl)/C1=C\c1ccc(C(F)(F)F)cc1 | 104% | 62.8% | 85.1% | 83.9% | 75.1% | – | 68.2% | 63.9% | 85.8% | 88.2%
12 | Cc1ccc(NC(=O)/C=C/c2ccccc2)c(C(N)=O)c1 | -23.3% (active) | 23.2% | 55.1% | 51.8% | 31.4% | – | -25.8% (active) | -3.46% (active) | 24.7% | 2.6% (active)
13 | COc1ccc(C(=O)COc2ccc(/C=C3\COc4ccc(OC)cc4C3=O)cc2)cc1 | 2.54% (active) | -5.51% (active) | 44.3% | 108% | 92.1% | – | 104% | 81.7% | 80.7% | 105%
14 | Oc1cccc2ccc(N/N=C/c3cc(CN4CCOCC4)c(O)c4ncccc34)nc12 | 2.95% (active) | 16.2% | 13% | 28.3% | 14.2% | – | 23.2% | 36.3% | 2.84% (active) | -14.9% (active)
15 | CC(C)(C)c1cc(C(C)(C)C)cc(S(=O)(=O)Nc2cc3ccccc3cc2C(=O)NCCN)c1 | -32.1% (active) | -5.61% (active) | 5.01% (active) | 94.8% | 70.6% | 62.3% | 70.5% | 73.2% | 82% | –
16 | COc1ccc(-n2nc(C)c3c(Nc4ccc(NC(=O)Nc5ccc(Cl)c(C(F)(F)F)c5)cc4)ncnc32)cc1 | 20.8% | 0.105% (active) | 5.05% (active) | 4.07% (active) | 20.8% | – | 5.65% (active) | -12% (active) | 1.32% (active) | 1.72% (active)
17 | Cc1cn2c(/C=C3/C(=O)Nc4c3ccc3ccccc43)c(C(F)(F)F)nc2s1 | 8.46% (active) | 14.7% | 27.7% | 43.4% | 51.3% | 42.1% | -1.83% (active) | 16.5% | 5.22% (active) | –
18 | O=C1c2ccccc2C(=O)c2c(N=Nc3[nH]c(=S)[nH]c3O)cccc21 | 24.5% | -2.62% (active) | 30.3% | 49.8% | 58.9% | – | 1.75% (active) | 5.86% (active) | 50% | 30.6%
19 | CC(C)CC1C(=O)N2CCC[C@H]2C2(O)O[C@](NC(=O)C3C=C4c5cccc6[nH]c(Br)c(c56)C[C@H]4N(C)C3)(C(C)C)C(=O)N12 (stereo partly specified) | 28.6% | 11.1% | 63.3% | 69.6% | 41% | 59% | 61.5% | 89.7% | 57.7% | –
20 | C=C1c2nc3ccccc3n2C=C(c2cccc(Cl)c2)N1Cc1ccc(OC)cc1 | -17.4% (active) | -15.6% (active) | 9.77% (active) | 35.3% | 32.4% | – | -28.1% (active) | 15.5% | 10.2% | 5.13% (active)
21 | Cc1nn(-c2ccc(F)cc2)c2ncnc(Oc3ccc(NC(=O)Nc4ccc(Cl)c(C(F)(F)F)c4)cc3)c12 | 110% | 98.7% | 96.5% | 99.3% | 110% | – | 114% | 91% | 98.5% | 92.6%
22 | OCC(O)c1nc2ccc3[nH]ncc3c2c2c1CCCC2 (stereo unspecified) | -4.58% (active) | 10.2% | 10.8% | 10.2% | 50.4% | – | 16.1% | -10.5% (active) | 9.22% (active) | 40.9%
23 | O=C1C=C(O)C(=O)C(CC2=C(O)C(=O)C=C(O)C2=O)=C1O | 103% | 107% | 105% | 91% | 101% | 109% | 108% | 99.4% | 99.6% | –
24 | O=C1c2cc3c(cc2-c2c1c1ccc(F)cc1c(=O)n2CCCNCCO)OCO3 | -25.7% (active) | -12.5% (active) | -33% (active) | -59.4% (active) | -76.9% (active) | – | -28.1% (active) | 3.15% (active) | -13.8% (active) | -33.7% (active)
25 | O=C1Nc2ccc(Br)cc2C12Oc1ccccc1C1CC(c3ccc(F)cc3)=NN12 (stereo unspecified) | 87.1% | 84% | 93.7% | 111% | 85.5% | – | 96.3% | 89.1% | 97.3% | 102%
26 | CC(=O)c1cc2c(N)c(C(=O)Nc3cccc(F)c3C)sc2nc1C | 63.9% | 86% | 79.6% | – | 79.8% | 94.3% | 108% | 80.1% | 91.5% | 53.8%
27 | O=C1c2cc3c(cc2-c2c1c1ccc(F)cc1c(=O)n2C[C@H](O)[C@@H](O)[C@H](O)CO)OCO3 | 0.151% (active) | -0.286% (active) | 0.0181% (active) | – | 15.4% | 17.7% | -20.3% (active) | 0.229% (active) | 4.78% (active) | -20.8% (active)
28 | C#Cc1cccc(NC(=O)c2ccccc2NC(=O)CCl)c1 | 62.1% [8.25 µM] | 99.5% [8.25 µM] | 60.6% [8.25 µM] | – | 82.3% [8.25 µM] | -26.1% [8.25 µM] (active) | 90.6% [8.25 µM] | 69.3% [8.25 µM] | 81.1% [8.25 µM] | 95.2% [8.25 µM]
29 | N#CN1CC[C@H](C(=O)Nc2cc3cc(C(N)=O)ccc3cn2)C1 | 0.903% (active) | 8.19% (active) | 1.62% (active) | – | 4.32% (active) | 15.7% | -14.4% (active) | -0.591% (active) | 1.36% (active) | -10.2% (active)
